Experimental findings from publication PMC4336329 (PLoS ONE, 2015) are described below.

SMILES strings stand for the structures. Among all 310,000 compounds or so, about 14,000 (4.5%) showed an effect of 50% or more. Effects have a minus sign here. This is one part of a sample in which strong results are shown more often than they occur.
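Note: peak tail current of the secondary pulse compared with the same well before compound.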

The target of the test is human ether-à-go-go-related gene (hERG) potassium channel (human, UniProt Q12809). The experiment in a line: primary screen, population patch clamp on CHO cells stably expressing hERG; higher = less effect of the substance.
human ether-à-go-go-related gene (hERG) potassium channel, sequence (Q12809 whole entry, looked up): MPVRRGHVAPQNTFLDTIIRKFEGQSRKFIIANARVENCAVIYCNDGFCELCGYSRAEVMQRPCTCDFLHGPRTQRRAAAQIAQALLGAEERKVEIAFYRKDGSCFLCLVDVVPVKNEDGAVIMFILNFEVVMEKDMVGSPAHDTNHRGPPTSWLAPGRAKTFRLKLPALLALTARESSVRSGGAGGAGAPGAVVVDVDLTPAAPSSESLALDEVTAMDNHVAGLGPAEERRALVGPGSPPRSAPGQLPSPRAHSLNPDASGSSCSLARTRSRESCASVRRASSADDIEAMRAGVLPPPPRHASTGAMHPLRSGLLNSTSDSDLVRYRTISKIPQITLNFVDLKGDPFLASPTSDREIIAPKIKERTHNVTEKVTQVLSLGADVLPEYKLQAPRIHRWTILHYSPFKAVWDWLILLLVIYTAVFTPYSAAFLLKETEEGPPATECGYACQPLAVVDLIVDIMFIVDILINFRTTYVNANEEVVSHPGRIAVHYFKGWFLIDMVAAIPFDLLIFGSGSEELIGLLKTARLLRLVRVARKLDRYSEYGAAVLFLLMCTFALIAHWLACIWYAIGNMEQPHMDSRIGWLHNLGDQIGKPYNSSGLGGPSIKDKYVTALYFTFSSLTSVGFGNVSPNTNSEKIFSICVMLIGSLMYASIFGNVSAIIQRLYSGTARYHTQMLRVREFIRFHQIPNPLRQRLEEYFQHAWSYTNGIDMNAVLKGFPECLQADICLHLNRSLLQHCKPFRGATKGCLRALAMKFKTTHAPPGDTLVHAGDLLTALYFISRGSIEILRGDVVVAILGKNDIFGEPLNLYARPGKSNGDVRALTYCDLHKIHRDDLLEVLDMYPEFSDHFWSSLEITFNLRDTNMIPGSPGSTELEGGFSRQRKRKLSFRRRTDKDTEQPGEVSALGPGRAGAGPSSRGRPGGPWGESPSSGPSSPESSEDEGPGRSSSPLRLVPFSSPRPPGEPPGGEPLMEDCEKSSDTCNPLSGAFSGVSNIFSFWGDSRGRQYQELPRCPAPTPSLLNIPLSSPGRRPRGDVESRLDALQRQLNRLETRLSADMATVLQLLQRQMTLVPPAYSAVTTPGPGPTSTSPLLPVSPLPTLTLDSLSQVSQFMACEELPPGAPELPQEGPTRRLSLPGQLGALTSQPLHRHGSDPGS
Take `COc1cc(C(=O)N(CCc2ccccc2)C2CC3CCC(C2)N3C)cc(OC)c1OC.Cl.O` (centres unmarked): the “hERG current change (%, negative = inhibition) at 10uM” value is given as -38.3%. The value for `COc1cccc(C(C(=O)NC2CCCC2)N(C(=O)c2ccco2)c2ccc(C(C)=O)cc2)c1OC` (centres unmarked) was -13.3%; that for `CC(Sc1nnnn1-c1ccc(O)cc1)C(=O)NC1CCCCC1C` (centres unmarked) was -9.23%; that for `CCN(CC)CCN(C(=O)c1ccc(S(=O)(=O)N2CCOCC2)cc1)c1nc2cc3c(cc2s1)OCCO3.Cl` was -69.2%. The same measure for `C=CCn1c(SCc2nc3ccccc3c(=O)[nH]2)nc2sc3c(c2c1=O)CCCC3`: 2.93%; for `COC(=O)CCN(C(=O)c1cc(OC)c(OC)c(OC)c1)c1ccccn1`: 6.81%. The same measure for `O=c1cc(CN2CCN(Cc3ccccc3)CC2)c2cc3c(cc2o1)CCC3`: -51%; for `Cc1nn(C)c(Oc2ccccc2)c1CCNC(=O)CCl`: 35.6%; for `CCOc1ccc(S(=O)(=O)N2CCCCC2)cc1NC(=O)Cc1ccsc1`: 2.15%. Turning to `Cc1sc2ncnc(N3CCC(C(=O)Nc4ccc(C#N)c(Cl)c4)CC3)c2c1C`, the “hERG current change (%, negative = inhibition) at 10uM” value is -7.2%. The value for `O=c1c2[nH]c3ccc(F)cc3c2ncn1CCN1CCN(Cc2ccccc2)CC1` was -63.2%. For `NC(N)=NC(=O)c1nc(Cl)c(N)nc1N`, the “hERG current change (%, negative = inhibition) at 10uM” value is -3.88%. The value for `CCC(C)c1ccc(NC(=O)CSc2nncn2N)cc1` (centres unmarked) was -27.5%; that for `O=C(COC(=O)c1cc(-c2ccco2)nc2ccccc12)NCc1ccccc1` was -11.3%. The value for `COc1ccc(-n2c(C)cc(C(=O)Cn3nc(C(=O)O)c4ccccc4c3=O)c2C)cc1` was -1.43%; that for `CCOC(=O)c1c(NC(=O)Cc2ccccc2)sc2c1CCN(C)C2.Cl` was -53%; that for `CN(C)S(=O)(=O)Nc1cc(Cl)cc(Cl)c1` was -0.782%.

Take `Cn1c(=O)c2ccccc2n(Cc2ccccc2Cl)c1=O`: the “hERG current change (%, negative = inhibition) at 10uM” value is listed as 0.661%.

Turning to `Cc1cc(C)c(OCC(=O)NCC(c2ccco2)N2CCCCC2)c(C)c1` (centres unmarked), the “hERG current change (%, negative = inhibition) at 10uM” value was -52.1%. In the case of `CCOc1ccc(-n2c(C)cc(/C=C3/C(=N)N4C(=NC3=O)SN=C4S(C)(=O)=O)c2C)cc1`, the “hERG current change (%, negative = inhibition) at 10uM” value is listed as -53.4%. On to `Cc1ccccc1NC(=O)Nc1ccc2c(c1)CCC2`, for which the “hERG current change (%, negative = inhibition) at 10uM” value is recorded as 24.4%. The same measure for `CCOC(=O)CSc1ccc2nnc(-c3ccccc3)n2n1`: -39.3%.

`COc1ccc(OCC(=O)N2CCN(S(=O)(=O)c3ccc(Cl)cc3)CC2)cc1`: the “hERG current change (%, negative = inhibition) at 10uM” value was -22.9%. The same measure for `COc1cccc(OC)c1OCCCCCCN1CCN(C)CC1.Cl`: 8.54%; for `O=c1[nH]c2cc3c(cc2cc1C(c1nnnn1Cc1ccccc1)N1CCN2CCCC2C1)OCCO3` (centres unmarked): -0.778%; for `COc1cc(CNCCCCO)ccc1OCc1ccccc1F.Cl`: -14.2%. The same measure for `Cc1[nH]c2ccccc2c1C(c1ccccn1)N1CCC(C(N)=O)CC1` (centres unmarked): -11.4%; for `COc1ccc(/C=C(/NC(=O)c2ccco2)C(=O)Nc2ccc(C(=O)O)cc2)cc1`: 9.11%; for `CN(C)S(=O)(=O)c1ccc(C(=O)NCC(=O)N/N=C/c2ccccc2Cl)cc1`: 5.43%. The same measure for `Cc1nc2c(C)cccc2cc1C(=O)N/N=C/c1ccc(N(C)C)cc1`: -9.49%; for `COc1ccc(C(=O)NC(C)CCc2ccccc2)c(O)c1` (centres unmarked): -55.5%.

Regarding `COc1ccccc1Nc1nc(N)nc(CSC(=S)N2CCOCC2)n1`, the “hERG current change (%, negative = inhibition) at 10uM” value is reported as -9.92%. `CCN1C(=O)[C@@H]2[C@@H](c3ccc(SC4CCCCC4)c(OC)c3)N3CCC[C@@]3(C(=O)OC)[C@@H]2C1=O.O=C(O)C(F)(F)F`: the “hERG current change (%, negative = inhibition) at 10uM” value is -56%. Regarding `CCOc1ccc(C(=O)COC(=O)CNC(=O)C2CCCCC2)cc1`, the “hERG current change (%, negative = inhibition) at 10uM” value stood at -0.0501%.

With `COc1ccc(C(=O)NC(C)CCc2ccccc2)cc1` (centres unmarked), the “hERG current change (%, negative = inhibition) at 10uM” value is -2.64%. Regarding `COc1cc(-c2nnc(-c3ccncc3)o2)ccc1OCc1ccccc1`, the “hERG current change (%, negative = inhibition) at 10uM” value is reported as 4.05%. With `Cc1nn(Cc2ccc(Cl)cc2)c2sc(C(=O)O)cc12`, the “hERG current change (%, negative = inhibition) at 10uM” value is listed as 31.1%. The same measure for `CCC(C)NCCCOc1cc(Cl)ccc1Cl.O=C(O)C(=O)O` (centres unmarked): -42.3%; for `O=C(CN1C(=O)COc2ccccc21)NCCN1CCCC1`: 13.6%; for `CCOc1ccc(N(CC(=O)NCCSCc2ccc(Cl)cc2)S(C)(=O)=O)cc1`: 4.71%. The value for `CCC(=Nc1ccccc1N)c1c(O)[nH]c(=O)[nH]c1=O` was 18.5%; that for `COc1ccc(NC(=O)CSc2nnc3ccc(-c4cccnc4)nn23)cc1` was -46.4%. The value for `CCCCNC(=O)c1cc2c(=O)n3cccc(C)c3nc2n(CCN2CCOCC2)c1=N` was -86%.

Consider `C/C(=N\NC(=O)c1nonc1N)c1cccs1`, for which the “hERG current change (%, negative = inhibition) at 10uM” value was 4.26%.

Regarding `CCOC(=O)c1c(NC(C)=O)sc2c(OC)c(Br)ccc12`, the “hERG current change (%, negative = inhibition) at 10uM” value was found to be 2.16%. Take `O=C(NCC(=O)N1CCN(c2ccccn2)CC1)c1ccc(Br)o1`: the “hERG current change (%, negative = inhibition) at 10uM” value came to -15.3%. Turning to `CC(=O)c1ccc(-c2nc3ccccc3n2C)o1`, the “hERG current change (%, negative = inhibition) at 10uM” value is recorded as 12.7%. The same measure for `COc1ccc(CNCCc2c(C)[nH]c3ccc(OC(F)(F)F)cc23)c(OC)c1.O=C(O)C(=O)O`: -51%. For the compound `CC1(O)CCN2C(=O)CCc3cccc1c32` (centres unmarked), the “hERG current change (%, negative = inhibition) at 10uM” value came out at -9.44%.

In the case of `CSc1ncc(CN2CCN(C3CCCC3)C(CCO)C2)cn1` (centres unmarked), the “hERG current change (%, negative = inhibition) at 10uM” value was found to be -0.478%. On to `O=C(NCC(c1ccco1)N1CCCCC1)c1cccc(S(=O)(=O)Nc2ccccc2Cl)c1` (centres unmarked), for which the “hERG current change (%, negative = inhibition) at 10uM” value was found to be -2.33%. The same measure for `COc1cccc(C(=O)OCn2nnc3ccccc3c2=O)c1`: 0.671%; for `CC1=C(C(=O)N2CCN(C(=O)c3ccco3)CC2)C2(CCC(C)CC2)OC1=O` (centres unmarked): -63.8%.

As to `CCCCN(CC)C(=O)c1cc2cc3ccc(OC)cc3nc2o1`, the “hERG current change (%, negative = inhibition) at 10uM” value is listed as -38.8%. In the case of `COc1ccc(NC(=O)CNCCC2=CCCCC2)cc1`, the “hERG current change (%, negative = inhibition) at 10uM” value is reported as 7.2%. Consider `CCOc1ccc(NC(=O)CSc2nc(=O)n(CCCN3CCOCC3)c3c2CCC3)cc1`, for which the “hERG current change (%, negative = inhibition) at 10uM” value is listed as -24.1%. In the case of `CCN(CC)CCCN(Cc1cc2cc3c(cc2[nH]c1=O)OCO3)C(=S)Nc1ccccc1`, the “hERG current change (%, negative = inhibition) at 10uM” value worked out at -45.9%. The same measure for `Cc1cc(C(=O)OCC(=O)Nc2cccc(F)c2)c(C)n1C1CC1`: -2.59%; for `COC(=O)C1Sc2[nH]c(=O)sc2C(c2ccc(Cl)cc2)C1C(=O)OC` (centres unmarked): -67%; for `CC(=O)Nc1cccc(N/C(N)=N/c2nc(C)cc(C)n2)c1`: 4.87%. The value for `CN1CCN(CCNC(=O)Nc2ccc(Cl)cc2)CC1` was -0.17%; that for `Cc1ccc(-n2cc(S(=O)(=O)c3ccc(C)cc3)[nH]c2=O)cc1` was 4.72%; that for `CCN(CC)C(=O)COc1ccc(-c2ccccc2)cc1` was -36%. The value for `COc1ccc(OC)c(/C=N/NC(=O)CCN2CCN(C(c3ccccc3)c3ccccc3)CC2)c1` was -2.39%. Take `COC(=O)C1=C(C)N(Cc2ccccc2)C(=NCc2cc(OC)c(OC)c(OC)c2)N[C@H]1c1cccc(F)c1`: the “hERG current change (%, negative = inhibition) at 10uM” value was determined as -23%. The value for `CCOc1ccccc1CNC(=O)CCC(=O)N1Cc2ccccc2Oc2ncccc21` was -3.62%; that for `Cc1ccccc1Nc1nc(N)nc(CSc2ccc(F)cc2)n1` was -50.4%.

Take `CNC(=O)c1c(N)sc2c1CCCCC2`: the “hERG current change (%, negative = inhibition) at 10uM” value came to -3.16%. The same measure for `O=C(c1cc([N+](=O)[O-])ccc1Cl)N1CCN(Cc2ccccc2)CC1`: 4.75%; for `COc1cccc(NC(=O)c2cnc[nH]2)c1`: 25.1%; for `C/C=C/c1ccc(OCC(=O)Nc2cc(OC)c(OC)c(OC)c2)c(OC)c1`: -3.16%. In the case of `Cc1ccc(CN2CCSc3ccc(C(=O)N4CCN(c5ncccn5)CC4)cc32)cc1`, the “hERG current change (%, negative = inhibition) at 10uM” value is recorded as 19%. Turning to `Cc1cc(=O)n2nc(N3CCC(C(=O)NCc4ccc(Cl)cc4)CC3)sc2n1`, the “hERG current change (%, negative = inhibition) at 10uM” value is -70%.

On to `CCOC(=O)C1CCCN(C2CCN(Cc3nc(-c4ccccc4)no3)CC2)C1` (centres unmarked), for which the “hERG current change (%, negative = inhibition) at 10uM” value was -56.5%. On to `Cc1ccc(C(=O)N/C(=C\c2cccs2)C(=O)NCc2cccnc2)cc1`, for which the “hERG current change (%, negative = inhibition) at 10uM” value is -58%.

As to `COc1ccc(C(=O)N/C(=C\c2cn(C)c3ccccc23)C(=O)N2CCN(C)CC2)cc1OC`, the “hERG current change (%, negative = inhibition) at 10uM” value is -3.26%. Take `CCC(=O)N1CCN(c2ccc(OC)cc2[N+](=O)[O-])CC1`: the “hERG current change (%, negative = inhibition) at 10uM” value is on record as -19.5%. The same measure for `CN(C)CCCN(C(=O)c1ccco1)c1nc2c(F)cccc2s1.Cl`: -73.2%; for `CCCn1cnc2cc(NCc3cccs3)ccc21`: -10.9%. With `O=C(COc1ccccc1)N1CCN(C(=O)COc2ccccc2)CC1`, the “hERG current change (%, negative = inhibition) at 10uM” value is -32.2%. For `Cc1ccc(C)c(NC(=S)N2CCN(c3cccc(C(F)(F)F)c3)CC2)c1`, the “hERG current change (%, negative = inhibition) at 10uM” value is 7.13%.

With `CC(=O)Nc1ccc(OCc2cccc([N+](=O)[O-])c2)cc1`, the “hERG current change (%, negative = inhibition) at 10uM” value was 8.84%. The value for `Cc1c(NC(=O)c2cc3nc(-c4ccc(Cl)cc4)cc(C(F)(F)F)n3n2)c(=O)n(-c2ccccc2)n1C` was -55.3%. The same measure for `OCCC1CN(Cc2ccc(F)cc2)CCN1CCc1ccccc1` (centres unmarked): -74.2%; for `CCOC(=O)c1cnc(SCC(=O)N2CCN(C(=O)c3ccco3)CC2)nc1N`: -29.3%; for `Cc1ccc(-c2nn(C)c(=O)c3ccccc23)cc1S(=O)(=O)NCCN1CCOCC1`: -2.69%. In the case of `CCOC(=O)c1cc(-c2ccccc2)sc1NC(=O)C(C)C`, the “hERG current change (%, negative = inhibition) at 10uM” value turned out to be 13.8%. The value for `Cc1cc(NC(=O)c2c(-c3c(Cl)cccc3Cl)noc2C)n(C)n1` was 16%; that for `Cc1cc(N2CCN(CC(O)C(F)(F)F)CC2)c2ccccc2n1` (centres unmarked) was -40.7%.
